Measured values published in PubChem BioAssay (NCI).
This is part of a sample that, as a whole, favours compounds with a hit. Of some 83,000 tested, about 20% had one in any assay.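 48-hour exposure, single concentration, 96-well plates; percent growth endpoint where 0 means no net growth. Active: below 10.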 Values without a mark were called inactive. The source made the active and inactive calls.

How the values were obtained:
Assay in all cases: NCI-60 one-dose screen, 48 h (100 = growth as untreated, 0 = no growth, -100 = all killed)
Settings in all cases: 10 µM unless noted
[1] = system: NCI-H23 lung
[2] = system: NCI-H226 lung
[3] = system: NCI-H322M lung
[4] = system: HOP-62 NSCLC
[5] = system: NCI-H460 lung
[6] = system: NCI-H522 lung
[7] = system: A549/ATCC NSCLC
[8] = system: 786-0 renal
[9] = system: COLO 205 colon
[10] = system: DU-145 prostate
[11] = system: K-562 leukemia
[12] = system: MDA-MB-231 breast
[13] = system: RXF 393 renal
[14] = system: SF-268 CNS
[15] = system: SF-295 CNS
[16] = system: SF-539 CNS
[17] = system: UACC-257 melanoma
[18] = system: M14 melanoma
[19] = system: HCT-15 colon
[20] = system: MALME-3M melanoma

Compound | growth [1] [%] | growth [2] [%] | growth [3] [%] | growth [4] [%] | growth [5] | growth [6] | growth [7] | growth [8] [%] | growth [9] [%] | growth [10] | growth [11] | growth [12] [%] | growth [13] [%] | growth [14] [%] | growth [15] [%] | growth [16] [%] | growth [17] [%] | growth [18] [%] | growth [19] [%] | growth [20] [%]
O=C1NCC(Nc2ccc(Br)cc2Cl)C(=O)N1 (configuration not stated) | 100 | 109 | 126 | 113 | 112% | 93% | 122% | 103 | 98 | 119% | 95.5% | 104 | 112 | 105 | 118 | 98.9 | 160 | 93.8 | 107 | 
O=C1CCCN1C1CCN(Cc2cc3ccccc3[nH]c2=O)c2ccccc21 (configuration not stated) | 82.7 | 78.3 | 83.2 | 79.5 | 102% | 63% | 98.8% | 85.2 | 106 | 101% |  | 92.6 | 99.4 | 94.7 | 72.3 | 97.2 | 114 | 86.1 | 92.4 | 76.4
Cc1nn(-c2ccc(Cl)cc2)c2nc3c(nc12)C(=O)C(=O)c1ccccc1-3 | 75.5 | 65.2 | 65.1 | 72.1 | 5.27% (active) | 79.7% | 18.2% | 89.5 | 54.3 | -22% (active) |  | 40.4 | 89.6 | 89.3 | 12.1 |  | 69.2 | 75.5 | 73.9 | 36.8
O=C(/C(=C/c1cccc([N+](=O)[O-])c1)c1ccccc1)c1ccccc1 | 68 | 58.8 | 80.6 | 91.2 | 67.9% | 43.8% | 53.6% | 68.4 | 86.3 | 19.8% | 4.03% (active) | 51.6 |  | 34.4 | 64.2 | 81.6 | 36.5 | 46.4 | 16.6 | 
N#Cc1cccc(/C=C(/C(=O)c2ccccc2)c2ccccc2)c1 | 81.2 | 71.7 | 77.8 | 94.5 | 77.5% | 57.8% | 62.8% | 76.2 | 96.8 | 37% | 1.89% (active) | 54.5 |  | 51.1 | 63.5 | 91.9 | 43.1 | 58.8 | 18.9 | 
CCOC(=O)C(Cc1ccccc1)(C(=O)OCC)C(Br)C(=O)c1ccccc1 (configuration not stated) | 84.4 | 88 | 83.9 | 95.6 | 93% | 22.5% | 80.2% | 50 | 63 | 93% |  | 64.2 | 75.5 | 88 | 94.5 | 105 | 70.9 | 84.1 | 41.9 | 54.2
O=C(/C(=C/c1ccc([N+](=O)[O-])cc1)c1ccccc1)c1ccccc1 | 67.1 | 56.6 | 74.3 | 88.9 | 65.6% | 31.4% | 48.7% | 65.3 | 87.6 | 23.4% | 3.83% (active) | 53.6 |  | 27.8 | 67.5 | 83 | 41.1 | 51.6 | 14.6 | 
Cc1cc2c(C#N)n3c(c2cc1C)C(=O)C(c1ccccc1)Oc1ccccc1-3 (configuration not stated) | 21 | 34.6 | 81.8 | 35.7 | 42.1% | -35.7% (active) | 4.49% (active) | 41.7 | 56.6 | 64.4% | 12.7% | 58.9 |  | 35.1 | 14.8 | 74 | 44.7 | 36.8 | 16.4 | 
